Experimental data as given in paper PMC4053984, “DNA binding specificities of the long zinc-finger recombination protein PRDM9”.

Target: PRDM9Cst (Mus musculus (CAST/EiJ))
Assay: competition EMSA; competition against biotin-labeled 75-bp Hlx1 B6 oligo; 10 mM Tris pH 7.5, 50 mM KCl, 1 mM DTT, 50 ng/ul poly(dI/dC), 0.05% NP-40, crude E. coli extract 3 ul in 20 ul; 1 h with unlabeled competitor, then 4 h with biotin-labeled 75-bp Hlx1; temperature not stated; high values mean tight binding
Settings: tags: N-terminal His tag (pBAD/HisB); dsDNA, one strand shown

Sequence of PRDM9Cst (Mus musculus (CAST/EiJ)) (chain, as listed by the source): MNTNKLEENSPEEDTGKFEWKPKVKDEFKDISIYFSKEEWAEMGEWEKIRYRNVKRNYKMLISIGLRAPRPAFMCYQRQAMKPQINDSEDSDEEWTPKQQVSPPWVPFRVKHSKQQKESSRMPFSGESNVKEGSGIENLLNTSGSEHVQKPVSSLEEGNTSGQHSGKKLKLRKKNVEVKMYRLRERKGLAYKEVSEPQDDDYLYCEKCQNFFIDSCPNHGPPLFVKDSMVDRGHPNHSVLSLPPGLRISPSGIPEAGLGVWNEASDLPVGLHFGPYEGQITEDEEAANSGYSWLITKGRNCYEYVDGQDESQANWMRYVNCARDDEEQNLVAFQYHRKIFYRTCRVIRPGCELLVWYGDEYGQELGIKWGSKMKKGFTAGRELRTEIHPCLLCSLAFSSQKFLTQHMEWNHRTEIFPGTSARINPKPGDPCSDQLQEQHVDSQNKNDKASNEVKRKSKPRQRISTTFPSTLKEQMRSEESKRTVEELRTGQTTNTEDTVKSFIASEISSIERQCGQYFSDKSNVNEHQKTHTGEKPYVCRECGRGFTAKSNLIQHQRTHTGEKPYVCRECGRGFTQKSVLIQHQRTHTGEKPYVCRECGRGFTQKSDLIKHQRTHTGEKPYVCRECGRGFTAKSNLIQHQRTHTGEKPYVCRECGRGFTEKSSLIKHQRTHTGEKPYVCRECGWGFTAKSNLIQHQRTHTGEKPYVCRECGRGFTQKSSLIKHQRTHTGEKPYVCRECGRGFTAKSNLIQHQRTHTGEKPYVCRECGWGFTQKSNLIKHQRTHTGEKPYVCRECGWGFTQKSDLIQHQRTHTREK

ATAGTGTGCAGACTTGGACCCTGCCCTTTCTTA
binding signal: 0.13 Bmut (0 = wild type, -1 = scrambled)

ATAGTGTGCACACTTGGACCCTGCCCTTTCTTT
binding signal: -0.2 Bmut (0 = wild type, -1 = scrambled)

ATAGCGTGCAGACTTGGACCCTGCCCTTTCTTT
binding signal: -0.5 Bmut (0 = wild type, -1 = scrambled)

ATAGTGTGCAGACTAGGACCCTGCCCTTTCTTT
binding signal: 0 Bmut (0 = wild type, -1 = scrambled)

ATATTGTGCAGACTTGGACCCTGCCCTTTCTTT
binding signal: 0.3 Bmut (0 = wild type, -1 = scrambled)

ATAGTTTGCAGACTTGGACCCTGCCCTTTCTTT
binding signal: -0.3 Bmut (0 = wild type, -1 = scrambled)

ATAGTGTTCAGACTTGGACCCTGCCCTTTCTTT
binding signal: -0.4 Bmut (0 = wild type, -1 = scrambled)

ATACTGTGCAGACTTGGACCCTGCCCTTTCTTT
binding signal: -0.1 Bmut (0 = wild type, -1 = scrambled)
